These results are taken from the supplement of paper PMC8866396.

The test system of one assay is IL-6-GFP PC-9GR. The assay is described as follows: cell viability (CCK-8 OD) relative to DMSO control (fraction of control); higher = more viable cells. To be noted: compound concentration: 10 uM; treatment time: 48 h. A digest of the protocol:
(§1)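 Each well's viability is its CCK-8 optical density divided by that of the vehicle control well. The cells, PC-9 and PC-9GR lung cancer lines overexpressing IL-6-GFP from a lentiviral construct, were seeded at 3000 cells/well in 96-well plates and exposed for 48 h to each compound of a purchased 510-compound library at a final 10 μM, in two independent replicates.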

A further assay deals with IL-6-GFP PC-9. The assay is described as above. To be noted: compound concentration: 10 uM; treatment time: 48 h. A digest of the protocol: as §1

Each structure is given as a SMILES string. ± gives the standard deviation of the averaged measurements.

Take `CNC(=O)c1cc(Oc2ccc(NC(=O)Nc3ccc(Cl)c(C(F)(F)F)c3)cc2)ccn1` [Sorafenib]: the results for the cell viability in the assay with IL-6-GFP PC-9GR and with IL-6-GFP PC-9 were 0.634 ± 0.37 and 0.565 ± 0.1, respectively.

Take `NCCc1c[nH]cn1` [Histamine]: the cell viability is 1.05 ± 0.16 in the assay on IL-6-GFP PC-9GR and 1.29 ± 0.22 in the assay with IL-6-GFP PC-9.

With `CNCC(O)C(O)C(O)C(O)CO.Cc1c(Nc2ncccc2C(=O)O)cccc1C(F)(F)F` [Flunixin Meglumin], the cell viability in the assay on IL-6-GFP PC-9GR was 1.15 ± 0.12; with IL-6-GFP PC-9, 0.964 ± 0.087.

Consider `C=CC1CN2CCC1CC2C(O)c1ccnc2ccc(OC)cc12.Cl.O.O` (stereo not given) [Quinine HCl Dihydrate], for which the cell viability was found to be 1.2 ± 0.21 with IL-6-GFP PC-9GR and 1.19 ± 0.04 in the assay on IL-6-GFP PC-9.

For `CC(=O)OC1(C(C)=O)CCC2C3C=C(Cl)C4=CC(=O)C5CC5C4(C)C3CCC21C` (stereo not given) [Cyproterone Acetate], the figures for the cell viability with IL-6-GFP PC-9GR and in the assay on IL-6-GFP PC-9 were 1.13 ± 0.092 and 1.2 ± 0.092, respectively.

Regarding `CC1(C)SC2C(NC(=O)C(c3ccccc3)S(=O)(=O)[O-])C(=O)N2C1C(=O)[O-].[Na+].[Na+]` (stereo not given) [Sulbenicillin Sodium], the cell viability worked out at 0.802 ± 0.17 in the assay with IL-6-GFP PC-9GR and 0.857 ± 0.019 with IL-6-GFP PC-9.

Turning to `COc1cc2c(cc1OC)C1CC(OC(=O)C(N)C(C)C)C(CC(C)C)CN1CC2.Cc1ccc(S(=O)(=O)O)cc1.Cc1ccc(S(=O)(=O)O)cc1` (stereo not given) [Valbenazine tosylate], the cell viability turned out to be 0.833 ± 0.14 in the assay on IL-6-GFP PC-9GR and 1.01 ± 0.084 in the assay with IL-6-GFP PC-9.

In the case of `CN1C(C(=O)Nc2ccccn2)=C(O)c2ccccc2S1(=O)=O` [Piroxicam], the figures for the cell viability in the assay with IL-6-GFP PC-9GR and with IL-6-GFP PC-9 were 1.21 ± 0.047 and 1.09 ± 0.12, respectively.

`CC(=O)C1CCC2C3CC(C)C4=CC(=O)CCC4(C)C3C(O)CC12C` (stereo not given) [Medrysone]: the cell viability in the assay on IL-6-GFP PC-9GR stood at 0.958 ± 0.024; in the assay on IL-6-GFP PC-9, 1.15 ± 0.051.

Take `O.O.O=C([O-])CCNC(=O)c1ccc(N=Nc2ccc(O)c(C(=O)[O-])c2)cc1.[Na+].[Na+]` [Balsalazide disodium]: the figures for the cell viability in the assay on IL-6-GFP PC-9GR and in the assay on IL-6-GFP PC-9 were 1.24 ± 0.25 and 1.34 ± 0.11, respectively.
